Drawing on PubChem BioAssay (NCI), this text covers growth for 14 molecules.

About 83,000 compounds went through this panel and 20% of them were active in at least one assay; those are over-represented in the sample as a whole.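 The endpoint reported here, percent growth, reads 100 for growth as untreated, 0 for no net growth and -100 for all cells dead.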 Unmarked numbers belong to inactive results. Active and inactive are the calls of the source. The calls were made as follows: active = growth percent below 10; inactive = the rest.

Some test systems named below: DU-145 prostate; K-562 leukemia; MALME-3M melanoma; MDA-MB-231 breast; SF-268 CNS; SF-295 CNS; SF-539 CNS; UACC-257 melanoma; M14 melanoma.
What all share (experiment): NCI-60 one-dose screen, 48 h (100 = growth as untreated, 0 = no growth, -100 = all killed)
Common to all, as to conditions: 10 µM

As for `COc1nccnc1NS(=O)(=O)c1ccc(NC2=C(Cl)C(=O)c3nc(C)ccc3C2=O)cc1`, the growth with DU-145 prostate was 107%; in the assay with K-562 leukemia, 96.3%; with MALME-3M melanoma, 100%; in the assay on MDA-MB-231 breast, 91.1%; in the assay on SF-268 CNS, 92.9%; in the assay with SF-295 CNS, 97.5%. For the same molecule, the growth is 94% with SF-539 CNS, 101% in the assay on UACC-257 melanoma and 112% in the assay on M14 melanoma.

Turning to `COc1ccc2c(c1)N=C(C(=O)O)/C2=C/c1sc(Nc2ccc(O)cc2)nc1O`, the growth with DU-145 prostate is 94.1%; in the assay with K-562 leukemia it was 29.1%; in the assay on MALME-3M melanoma, 50.7%; in the assay with MDA-MB-231 breast, 63.7%; in the assay with SF-268 CNS, 78.1%; with SF-295 CNS, 76.5%. Also, the results for the growth with SF-539 CNS, with UACC-257 melanoma and with M14 melanoma were 52.1%, 81.3% and 72.3%, respectively.

As to `CC(=O)Nc1ccc(-c2cn(-c3cccc(C(=O)Nc4cc(CN5CCOCC5)cc(C(F)(F)F)c4)c3)nn2)cn1`, the growth in the assay with DU-145 prostate was -40% (active); with K-562 leukemia it was 0.612% (active); in the assay with MALME-3M melanoma, -97.1% (active); in the assay on MDA-MB-231 breast, -95.7% (active); with SF-268 CNS, -27.5% (active); with SF-295 CNS it was -88.6% (active). In addition, the growth in the assay with SF-539 CNS is -100% (active); with UACC-257 melanoma, -81.5% (active); in the assay on M14 melanoma, -90.3% (active).

Turning to `CCOC(=O)N/C(=C1/OCCN1C)[P+](c1ccccc1)(c1ccccc1)c1ccccc1`, the growth with DU-145 prostate is 93%; in the assay with K-562 leukemia, 41.2%; in the assay on MALME-3M melanoma, 71%; with MDA-MB-231 breast it was 59.9%; in the assay with SF-268 CNS it was 103%; in the assay with SF-295 CNS, 88.1%. The growth in the assay on SF-539 CNS is 78.1%; in the assay on UACC-257 melanoma it was 27.8%; in the assay on M14 melanoma it was 90.9%.

As for `COc1ccc(-c2cc(C(=O)N=Nc3c(O)[nH]c4ccccc34)c3ccccc3n2)cc1`, the growth in the assay on DU-145 prostate was -92.8% (active); in the assay with K-562 leukemia, 25.7%; with MALME-3M melanoma, -54.6% (active); in the assay with MDA-MB-231 breast, -58.8% (active); in the assay on SF-268 CNS, -0.0948% (active); in the assay with SF-295 CNS, 4.82% (active). Further, the growth with SF-539 CNS is -76% (active); with UACC-257 melanoma, 47.8%; in the assay with M14 melanoma it was 11.1%.

As for `O=C(Nc1cccc(C(F)(F)F)c1)c1cncc(C#Cc2cnc3cccnn23)c1`, the growth with DU-145 prostate was 22.6%; in the assay on K-562 leukemia, 8.07% (active); in the assay with MALME-3M melanoma it was 28%; with MDA-MB-231 breast, 27.9%; in the assay on SF-268 CNS, 46.4%; in the assay on SF-295 CNS, 63.5%. Further, the results for the growth in the assay on SF-539 CNS, in the assay with UACC-257 melanoma and with M14 melanoma were 31.9%, 83.6% and 35.5%, respectively.

In the case of `COc1cc(/C=C/C(=O)c2ccc(NC(=O)CSc3nnc(-c4c[nH]c5ccccc45)n3-c3ccccc3)cc2)cc(OC)c1OC`, the growth in the assay on DU-145 prostate was 79.6%; in the assay on K-562 leukemia, 28.6%; with MALME-3M melanoma it was 95.2%; in the assay with MDA-MB-231 breast it was 64.2%; in the assay on SF-268 CNS, 85.4%; in the assay with SF-295 CNS, 74.3%. The growth in the assay on SF-539 CNS was 60.8%; in the assay with UACC-257 melanoma, 106%; with M14 melanoma it was 81.1%.

As to `O=c1oc2ccccc2cc1-c1csc(N=Nc2c(O)[nH]c3ccc(Br)cc23)n1`, the growth in the assay with DU-145 prostate is 94.2%; in the assay on K-562 leukemia it was 103%; in the assay with MALME-3M melanoma, 56.3%; with MDA-MB-231 breast, 56.5%; in the assay with SF-268 CNS, 51.2%; with SF-295 CNS, 39.5%. For the same molecule, the values for the growth with SF-539 CNS, with UACC-257 melanoma and in the assay on M14 melanoma were 35.6%, 105% and 97.5%, respectively.

For `C=C[C@@]12CN3CC[C@]1(O)[C@@](C(=O)OC)(CO2)c1[nH]c2ccccc2c1C3`, the growth in the assay on DU-145 prostate was 68.3%; in the assay on K-562 leukemia, 33.9%; with MALME-3M melanoma, 95.5%; in the assay on MDA-MB-231 breast it was 76.9%; in the assay with SF-268 CNS, 85.3%; in the assay with SF-295 CNS, 71%. In addition, the values for the growth with SF-539 CNS, in the assay with UACC-257 melanoma and with M14 melanoma were 71.9%, 49.7% and 64.4%, respectively.

As to `CCOC(=O)C1=C(N)N(c2ccccc2)C2=C(C(=O)CC(C)(C)C2)C1c1ccccc1OC` (stereo unspecified), the growth in the assay on DU-145 prostate was 99.6%; in the assay on K-562 leukemia, 97.2%; in the assay with MALME-3M melanoma, 91.3%; in the assay with MDA-MB-231 breast it was 92.5%; in the assay on SF-268 CNS it was 114%; in the assay on SF-295 CNS, 89.2%. The growth is 92.6% in the assay with SF-539 CNS, 107% in the assay with UACC-257 melanoma and 111% with M14 melanoma.

In the case of `O=C1Nc2ccc(Cl)cc2/C1=C/c1ccc(OCc2ccccn2)cc1`, the growth with DU-145 prostate was 87.8%; with K-562 leukemia it was 51%; in the assay on MALME-3M melanoma it was 38.5%; with MDA-MB-231 breast it was 21.7%; with SF-268 CNS it was 79.3%; in the assay with SF-295 CNS, 84.5%. Also, the growth is 73.5% with SF-539 CNS, 118% in the assay on UACC-257 melanoma and 89.9% in the assay with M14 melanoma.

`COc1ccccc1C(=O)NNC(=O)CSc1nc2c(c(=O)[nH]1)CCCC2`: the growth in the assay with DU-145 prostate was 104%; in the assay on K-562 leukemia, 100%; in the assay with MALME-3M melanoma, 95.6%; in the assay with MDA-MB-231 breast, 86.3%; in the assay on SF-268 CNS, 101%; in the assay on SF-295 CNS, 99.2%. Moreover, the growth was 101% in the assay with SF-539 CNS, 107% in the assay with UACC-257 melanoma and 101% with M14 melanoma.

Regarding `CCCn1c(=O)c2[nH]c(-c3ccc(OCc4nc5ccc(F)cc5[nH]4)cc3)nc2n(CCC)c1=O`, the growth with DU-145 prostate was 34.2%; with K-562 leukemia, 34.9%; in the assay with MALME-3M melanoma it was -52.2% (active); with MDA-MB-231 breast, -46.7% (active); in the assay on SF-268 CNS, 46.5%; with SF-295 CNS it was 10.6%. Besides, the values for the growth in the assay with SF-539 CNS, in the assay with UACC-257 melanoma and in the assay on M14 melanoma were -68.9% (active), 31.9% and 44.7%, respectively.

`CC(=O)c1ccc(Nc2nc(SCCC(C)C)nc(-c3ccc(F)cc3)c2C#N)cc1`: the growth in the assay on DU-145 prostate was 61.1%; in the assay on K-562 leukemia, 63.9%; with MALME-3M melanoma, 72.7%; in the assay with MDA-MB-231 breast, 24.8%; in the assay on SF-268 CNS, 52.9%; with SF-295 CNS, 11.5%. For the same molecule, the growth in the assay on SF-539 CNS is 16.3%; in the assay with UACC-257 melanoma it was 106%; with M14 melanoma, 84.7%.
